Screens: PubChem, several laboratories
An excerpt weighted towards active compounds, which were near 3.7% of everything screened.
Mtb FBA inh: Mtb FBA enzyme inhibitors, primary screen, biochemical, fluorescence, strain H37Rv; 2.3% of 360,000 active; Fructose-bisphosphate aldolase (Mycobacterium tuberculosis (strain ATCC 25618 / H37Rv)), …; inhibition, % at 1 µM; purified M. tuberculosis FBA, fluorescence read-out;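 note: 0% = vehicle and 100% = reference inhibitor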
FadD28 FP inh: inhibitors of FadD28 bisubstrate probe binding, primary screen, biochemical, fluorescence polarization, single point; AID 588549, 2011; inhibition, % at 12.5 µM; 0.22% of 360,000 active; in the data active = inhibition above about 8.5%, passing the limit was not always enough
Mtb betalactam: beta-lactam sensitization of Mtb H37Rv, H37Rv; 0.27% of 330,000 active; AID 434955, 2010; inhibition, % at 25 µM; M. tuberculosis H37Rv growth with meropenem, percent inhibition; call rule not given here;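 note: growth measured after seven days incubation then overnight dye step; 0% = bacteria only wells and 100% = bacteria with antibiotic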
Rv3671c protease: Rv3671c serine protease inhibitors, primary screen, biochemical, fluorescence polarization, M. tuberculosis H37Rv | inhibition, % at 5.96 µM | 0.048% of 320,000 active | P9WHR9; in the data active = inhibition above about 38%;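 note: extracellular domain of Rv3671c used as enzyme; 0% = enzyme with DMSO and 100% = no enzyme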
Target sequence (P9WHR9 whole entry, looked up, the tested form may be a part): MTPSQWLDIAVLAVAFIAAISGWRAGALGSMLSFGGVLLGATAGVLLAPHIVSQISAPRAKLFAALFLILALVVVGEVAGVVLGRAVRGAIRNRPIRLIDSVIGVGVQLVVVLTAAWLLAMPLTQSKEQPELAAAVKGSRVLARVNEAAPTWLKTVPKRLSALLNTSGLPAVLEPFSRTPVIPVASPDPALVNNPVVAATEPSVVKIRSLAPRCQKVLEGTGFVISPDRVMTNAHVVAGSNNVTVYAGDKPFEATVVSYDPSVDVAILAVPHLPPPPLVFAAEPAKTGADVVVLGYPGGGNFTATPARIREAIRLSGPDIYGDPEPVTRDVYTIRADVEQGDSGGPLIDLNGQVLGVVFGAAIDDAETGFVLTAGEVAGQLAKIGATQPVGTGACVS
Mtb UGM inh: M. tuberculosis UGM enzyme inhibitors, primary screen, biochemical, fluorescence polarization, single point. UDP-galactopyranose mutase (Mycobacterium tuberculosis (strain ATCC 25618 / H37Rv)), …. purified UGM, fluorescence polarization probe displacement. inhibition, % at 10 µM. 0.06% of 320,000 active. AID 504406, 2011; in the data active = inhibition above about 10%, passing the limit was not always enough
GDH-TPI counter-1: GDH-TPI coupling enzyme inhibitors, primary screen, artefact control for M. tuberculosis FBA inhibitor project, biochemical, absorbance, full deck. GDH-TPI coupled enzyme counterscreen, NADH absorbance. inhibition, % at 4.8 µM. 1.2% of 360,000 active. AID 588335, 2011; in the data active = inhibition above about 30%;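 note: 0% = DMSO wells and 100% = wells lacking the enzyme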
Mtb FBA confirm: M. tuberculosis aldolase blockers, biochemical, fluorescence, strain H37Rv, confirmation; AID 651616, 2012; 78% of 5,600 active; shares compounds with Mtb FBA inh; purified M. tuberculosis FBA, fluorescence read-out; inhibition, % at 1 µM;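 note: 0% = vehicle wells and 100% = reference inhibitor wells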
GDH-TPI counter-2: GDH-TPI coupling enzyme inhibitors, artefact control for M. tuberculosis FBA inhibitor project, biochemical, fluorescence, high throughput | GDH-TPI coupled enzyme counterscreen | AID 652141, 2013 | 81% of 5,600 active | shares compounds with Mtb FBA inh | inhibition, % at 1 µM; in the data active = inhibition above about 10%
* hit, by the source's call; · = no result shown; + = active, no number. Cut-off read from the data, not from the text of the source, unless noted: active = inhibition above about 27%; inactive = the rest.

SMILES	Mtb FBA inh	FadD28 FP inh	Mtb betalactam	Rv3671c protease	Mtb UGM inh	GDH-TPI counter-1	Mtb FBA confirm	GDH-TPI counter-2
Cc1[nH]c2ccccc2c1/C=N/NC(=O)c1cccc(F)c1	2.0	2.1	0.6	1.8	1.4	19.1	·	·
CC1CCN(Cc2cc(=O)oc3cc4c(cc23)CCCC4)CC1	4.7	-0.7	93.1	6.4	0.7	-3.1	·	·
Cc1ccc(C2C3=C(CC(C)(C)CC3=O)Nc3n[nH]c(C)c32)cc1 (stereo unspecified)	28.4*	-3.8	-9.9	-1.5	0.1	20.7	109.4*	93.9*
Cn1ccc2c(-c3ccc(C(F)(F)F)cc3)cc3c(c21)C1CCC3O1 (stereo unspecified)	92.9*	-0.1	·	·	·	·	98.3*	69.0*
COc1cc(C(=O)Nc2ccc3c(c2)CCN3C(C)=O)cc(OC)c1OC	-0.1	-4.4	4.3	-4.3	0.3	6.8	·	·
O=C(CN1c2cccc3cccc(c23)S1(=O)=O)NCc1ccccc1Cl	7.0	-0.7	·	·	·	7.1	·	·
NS(=O)(=O)c1ccc(CNC(=O)c2cc(-c3ccccc3)nc3ccccc23)cc1	0.5	-8.6	8.8	-5.8	-0.9	15.2	·	·
COc1cccc(-c2nn(C)c3sc(C(=O)NCc4ccccn4)cc23)c1	80.1*	-1.6	-8.7	-13.6	-0.2	20.0	-0.1	-2.1
Cc1nn(CCO)c2nc(-c3cccs3)cc(C(F)(F)F)c12	100.3*	-1.3	9.9	-3.7	0.8	23.7	179.5*	168.4*
CCc1ccc(-c2cc(C(=O)NCc3ccccn3)c3ccccc3n2)cc1	29.1*	-1.8	82.9	-11.1	0.5	-1.1	88.4*	64.5*
COc1cc2cc(CN(CCO)S(=O)(=O)c3ccccc3Cl)c(=O)[nH]c2cc1OC	48.6*	-1.5	-6.8	0.5	-1.6	32.6*	118.3*	100.8*
CC(=O)Nc1cc(-c2cccnc2)cn2c(-c3cccc(C(F)(F)F)c3)cnc12	-0.3	-6.3	·	·	·	-4.5	·	·
CC(C)N1CC(O)=C(c2nc3ccccc3c(=O)[nH]2)C1=N	43.9*	0.3	3.0	1.5	1.7	10.2	+	170.2*
CC(=O)Nc1cccc(-c2ccnc3c2CC(C(=O)Nc2cccc(OC(F)(F)F)c2)O3)c1 (stereo unspecified)	4.6	-0.5	·	·	·	-1.8	·	·
CCCCn1c(=NC(=O)c2cccnc2)c(C(=O)OCC)cc2c(=O)n3ccccc3nc21	55.5*	-3.9	·	·	·	-11.6	133.7*	90.8*
C=CCNC(=O)C1CCN(c2nc(C)cc(-c3ccccc3)n2)CC1	32.5*	-3.8	-0.8	2.6	-0.6	8.9	4.6	1.1
O=C(CN(c1cccc(Cl)c1)S(=O)(=O)c1ccc(Cl)cc1)N1CCc2ccccc2C1	-2.8	-1.8	-4.2	-19.6	2.3	-0.7	·	·
Cc1ccc(-c2nc3ccc(Cl)cn3c2Cc2cccc(F)c2)cc1	6.2	-10.1	·	·	·	·	·	·
O=C(COC(=O)/C=C/c1ccc(Cl)c(Cl)c1)NC1CCS(=O)(=O)C1 (stereo unspecified)	-0.7	·	-6.3	-0.1	-0.6	-4.0	·	·
COc1c2ccoc2c(OC)c2oc(=O)ccc12	6.2	-1.0	-5.0	-9.3	-0.3	6.9	·	·
COc1cccc(/C=N/NC(=O)c2ccc(-c3ccccc3)cc2)c1O	-0.5	-1.1	1.5	8.4	0.4	11.1	·	·
COc1ccc(/C=N/n2c(=O)[nH]c3c([nH]c4ccc(C)cc43)c2=O)cc1CN1CCOCC1	92.9*	-0.7	·	·	·	14.2	127.2*	101.3*
O=C1CCCCN1CCCC(=O)N1CCCC(Nc2ccccc2)C1 (stereo unspecified)	2.6	-1.3	0.5	-4.3	1.8	6.8	·	·
Cc1ccc(/C=N/NC(=O)c2ccc3c(c2)OCCO3)s1	-5.2	-2.0	6.0	-6.2	-0.9	13.2	·	·
CCCCN(CC)CCCNC(=O)c1cc2cc3ccc(C)cc3nc2o1	94.8*	-1.0	-5.0	1.0	1.6	34.6*	77.6*	69.5*
